# The full ranking holds about 25,000 sequences; the median of “ln(normalized median fluorescence intensity)” is about 7.1, and the highest 2% start at about 10. For the sample, the highest values were picked, then their nearest neighbours and some sequences at random.
# System: PfSIP2 AP2 domain 1 (GST-tagged)
# Assay: gcPBM binding intensity (ln(normalized median fluorescence intensity)); higher = stronger DNA binding
# Method in brief: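 Binding intensity values are the highest Masliner-normalised natural-log median intensity among replicate spots of either probe orientation. The binding step lasted 1 h in 1× PBS with 1% milk, 0.2 mg/ml BSA, 0.5% salmon testes DNA and 0.03% Triton X-100, using GST-tagged P. falciparum DNA-binding domains expressed in E. coli on an Agilent 4 × 180k array of primer-extended double-stranded 36-bp intergenic genomic probes plus negative controls. Alexa488 anti-GST antibody and a 488 nm scan detected bound protein.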
row,Sequence,gcPBM binding intensity (ln)
1,ATAGTTTAATTTATATGTACATATAATATTGATTTG [XGTACX_site7520],7.29
2,TTTAACTTTTATATAACACACATATTGTAATTATGT [CACACA_site6486],7.05
3,ATTATATATAAGAAGAGTACTGAATATGTGCAATAT [XGTACX_site4471],7.43
4,TGTATAAAAAACTAATGTACAAATGACAAGATATCT [XGTACX_site4600],6.9
5,ATATTATAGATATACACACACACATGCATGCACATA [CACACA_site6203],8.64
6,AGTAGGCATATTGGTTGTACAAAAAAATTATGCACC [XGTACX_site8925],10.3
7,CTAATCGTGCACAACTGTACATTTGTCAAGGGCAAT [XGTACX_site8662],10.4
8,GCAAGGTCCACACTGGTGCATTAAAAATAAAATATA [GTGCAC_site9956],10.4
9,TGTACACCCAGAAATGCACACACATATATATATATA [CACACA_site8716],9.53
10,AAATAAATAAATAGAGTGCATATATATATATATTTT,8.61
11,TTAATATTGTATCCAAGTACACAAATTATTATATTT [XGTACX_site8067],7.11
12,AAATTATGCATCGAGGTGCGTCTTAAAATATAGTGG,10.3
13,ATTTTTTTTTTTTTTTGTACGAATAATATGTATGAA [XGTACX_site5318],7.12
14,ATAAACATATAAAAAGTGCATATTCATATATCTACT,8.7
15,TTTAAAAAAAATATGTGTACTTAATATTTTCATATA [XGTACX_site7421],6.78
16,TGAACAGGTCATAATTTACACACTATATATTTTATT [CACACA_site8123],6.87
17,ATATATTTGATAAGAGTGCACAAATACATACATACA [GTGCAC_site9704],10.6
18,CATATATAAATATGTATGCACTTTAACAAAATGTAT,7.74
19,TATAAGAGGATATATACACACAAAAATATGTACAGT [CACACA_site6885],7.07
20,AGACCTTTAATTTGTGTGCACATAATTAGTGTACAT [GTGCAC_site9434],8.49
21,TTTTTTTTTTTCTTTGCACACAGATAACTTGAAATT [CACACA_site2184],7.2
22,CATTATGTCATAAATGCACACATATATATATACATA [CACACA_site8454],7.38
23,ATATGTAGAAGTAATGCACACATATGTATATATATA [CACACA_site8796],8.38
24,TGTAATATGAAATGTGTACACACGCACCCACAAAAA [CACACA_site8948],10.9
25,ATTTATATAAAGAATGTACACACAGAAATGCACCCA [CACACA_site8715],11.8

row,Sequence,gcPBM binding intensity (ln)
1,CTCCTCATATAATTTTGTACATAAAAAATTACCATT [XGTACX_site3879],7.31
2,AATGTACCCACACCCACACACAAACAAATATATATA [CACACA_site2751],7.47
3,ATATAAGTACGGCATGCATGCACATTTTTTTATTCC [TGCATGCA_site101],7.09
4,AATGACTACATAATAGTGCAATATTAAAGAAAATTA,8.55
5,ATATATTTTTATGTAGTGCATTTAAATAATAAATGC,8.42
6,TCCATCCACATATATGTACACACATATATATATATA [CACACA_site8970],9.43
7,TTTTGTTATTTTTCAGTGCAATATGATAATAATATA,7.72
8,ATCTTAACTCTATGCACACATAAAAGTATATAAATA [CACACA_site2256],7.7
9,TCAAAAGAATAATTGGTGCAAATTATATAATATAAT [GTGCAC_site9804],10.2
10,ATTAAAGAGAGACATCAACACACATACGTATGTATA [CACACA_site8393],6.94
11,TTTTTGTTATTTTTAGTGCACATTTAAGGGTGTATT,10.4
12,ATAGATGCATATTATACACACATATGTAAATACATT [CACACA_site4691],7.06
13,TGTTTTGTTGTGTATTGTACTAATATAAATATATAA [XGTACX_site1852],7.41
14,TTATATTATTCGTGTGTGCACGATATTTCATAATTG [GTGCAC_site9767],8.96
15,TAAATTATAATATGCACACAAAATGTTATATTAAAA [CACACA_site376],7.01
16,TAATATAAATGAAAGGTGCTTTTGCTTTCTTTTTTT,7.08
17,TTTTGTTTTAATTTTATTTGATTTTATTTGATTTAT [CACACA_negctrl_site692],6.69
18,AATTAATTAAATTAATGTACACATATATTTGTATTC [XGTACX_site2341],7.14
19,ATATTTATAAATTGCACACAAATAATAACATTATAT [CACACA_site5322],7.13
20,ATCATATTTTTATGTGTGCACTTTTTTTTTTTTTTT [GTGCAC_site9555],10.8
21,GCAAAGCACAAATATGCATGTAGATATAGAATAATG [TGCATGCA_site382],7.68
22,ATCTATTTCTATTGTTGTACTTATTTTTCATTGTTT [XGTACX_site6942],7.27
23,ATATTTTATATAATAGTGCAAATAATATTAAATAAT,8.4
24,AAATATAATAATATATGTACATATATATATATATAT [XGTACX_site6980],9.73
25,TTTTTCCTATTTTTAGTGCACATATAAATAAATAAA [GTGCAC_site9821],10.7

row,Sequence,gcPBM binding intensity (ln)
1,TTAACATCTTCGTTGACACACAAAAAAAAAAATAAT [CACACA_site1819],7.1
2,CAATAGTTCTTATGGGTGCAAACCACATATATATAA [GTGCAC_site9606],11.3
3,TATATATTATACACGTGTACACATTATAACAATATA [XGTACX_site7799],7.4
4,TGATTCTTTTGTATCACACACACTTAGTTTAATTTT [CACACA_site2404],6.85
5,ATATATATTATCATTGTGCACTTATTTATATACCTT,10.5
6,TAGAATAAATTAATTACACACGGAATTATATATATA [CACACA_site1616],7.83
7,TATTAATATATAGTAGTGCAATAAAGATATACTGAA,8.3
8,AATAAAAAAAAAAATAATATATATGTATAAATATAT [CACACA_negctrl_site1561],6.83
9,TATTGTTACTTTATATGTACTAATTAAACATATACA [XGTACX_site6363],7.24
10,TTATAAAGAATTAGGAGTACAAATGCATATATAATA [XGTACX_site6580],7.3
11,TATTTATTATTATGTACACACTATATTAAAACATAA [CACACA_site4549],7.08
12,ACTTGTTTTCAATGTAAAATACAATTTTCATTTATT [CACACA_negctrl_site435],7.08
13,TTTTTTTTTTTTGGATGTACTTAATGAAAATGTTAC [XGTACX_site8980],7.36
14,ATTCCACCTTAAAACTGTACTTTCTCAATCTTTTAT [XGTACX_site796],7.22
15,ATTTTATTTTATTAAGTGCAAAAAAAAAAAAAGAAA,8.24
16,ATCTTATATCGTAGAGATTTTTTTTTTTTTTCATTT [XGTACX_negctrl_site140],6.7
17,CCTTAAAATAAGATATGTACGCAAAGGAAAACAAAG [XGTACX_site6057],7.62
18,TGTTATTATAACATTTTTTTCAAAATAGCTTTAGAA [CACACA_negctrl_site266],6.77
19,ATATGAAGTTATATAGTGCACATGTACAACCAAATC [GTGCAC_site9974],10.4
20,TTTTTTACTTTTGAGACATTTCATATTTTTATTCAC [GTGCAC_negctrl_site730],6.91
21,AACATACCCATATACACACACACATAAATACAGATA [CACACA_site4744],7.3
22,GTAAATATTAATAAAAGTACATATGTAGCATATGGA [XGTACX_site5219],7.09
23,AATAAATAAATAAATAAATATATATATATATATATA [GTGCAC_negctrl_site224],9.48
24,TACATATAAATAATAACACACACCTAGGTACATGGA [CACACA_site838],6.89
25,ATATATATATATAAAGTGCAAAAATGAAAGTAAGAC [GTGCAC_site9850],9.25

row,Sequence,gcPBM binding intensity (ln)
1,CTTCTGGACAGGAATGCACACATTTTTTTTTCTTTT [CACACA_site1807],7
2,TATTTATTTTTTTTTGTGCACTTAATATAATCTTAC,10.4
3,TATTTTTTTTGTTAGGTGCATTTACATTTATTTTTA,9.93
4,TATAAATATCTGTATGCACACATTTTTTTTGGAAAA [CACACA_site4734],8.04
5,TTGTATATATTTCCTTGTACGTAATAATTCTTATTG [XGTACX_site3938],7.19
6,CATATATAAATATAAATATATATATATATATATATG [XGTACX_negctrl_site493],7.56
7,CATACACAAGAAAATTCACACACACCCATATATATA [CACACA_site9288],7.73
8,AATATATGCTTTCGTTATATTAAATTCAATTTAATG [GTGCAC_negctrl_site76],6.95
9,AAAATAAAAAATTAATGTACTTAGAATTGTCACTAA [XGTACX_site1346],6.79
10,CCATATTTCATTAATGAACACACAAAGAGGTATATA [CACACA_site8431],7.11
11,TTTATATCATTTCTTAAAAAAAAGGAGGTAATAGAC [TGCATGCA_negctrl_site555],8.44
12,GATATATAAACATATACACACAAAAACATATTTATA [CACACA_site6734],6.98
13,AGGATATGCAGACACACACACATATAGATTTATATA [CACACA_site7100],7.08
14,ATAAAACGTACAATGGTGCATATAAATAATATATAT [GTGCAC_site9960],10.8
15,AAAAAAAAAAAATACGTGCACTATGATATATTATAT,10.3
16,ATTATAAATATCAGTGCACACATTTCTACGCAAAGT [CACACA_site4420],10.4
17,TAATATTTTAATTGTGTGCACATTAATATTATAAAA,9.3
18,ATATAAACAAAGCAGTGCACGTAAACAAAACATATA [CACACA_negctrl_site1076],10.4
19,TATGAACACCAACACACACACAAAAAAAAAAAAAAA [CACACA_site2013],7.3
20,TTTAAATACAGACATACACACATACACGCACATATA [CACACA_site6400],7.17
21,AGAATTAAAATAAAGGTGCATTTTTTTGTTTCATGT,11
22,AAAATAAAAATAAAAGCACACATAAATATATATATA [CACACA_site8409],8.73
23,TTTCATAACAAAAAAGTGCAAAATAGCACGAACATT [GTGCAC_site9703],8.82
24,ATATATATATGTTAGGTGCATATATATTTTGTGGAT [GTGCAC_site9964],9.6
25,TATATATTAATATTTACACACATGCGCACCCATAAA [CACACA_site2410],12.1
